Source: PubChem BioAssay
Hits are enriched below; roughly 6.6% of the tested compounds scored in any of these assays.
TGFb inhibitor: TGF-b pathway inhibition; HepG2 CAGA-GFP TGF-b/SMAD3 reporter, GFP fluorescence, 18 h; TGF-beta stimulated, 500 pg/mL final; Potency, µM (top dose mostly 46.1 µM), without a hit: at the top dose activity, negative = inhibition, hits mostly inhibitors; actives 1.2% (n = 410,000); AID 588855; also: % is scaled to controls: 0 for no effect and ±100 for the full control effect; nearly all actives have a fitted effect of over 65% in size
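GFP signal (ex488/em500-530) from TGF-beta-stimulated HEPG2 CAGA-GFP cells, 500 pg/mL final, 18 h at 37 degrees C in DMEM plus 1% FBS, normalized to unstimulated and DMSO-stimulated controls.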
HT1080-NT tox: kills 2HG-producing HT-1080-NT fibrosarcoma cells; HT-1080-NT fibrosarcoma viability, CellTiter-Glo ATP luminescence, 48 h; Potency, µM (doses to about 46.1 µM), inactives show at the highest dose activity, negative = less viability, actives largely listed as cytotoxic; actives 1.6% (n = 360,000);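 also: NT is the 2HG producing partner of a matched IDH1 knockdown line; 0% = DMSO-treated cells and -100% = media-only wells without cells; nearly all actives have a fitted effect of over 55% in size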
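Viability by CellTiter-Glo luminescence after 48 h compound exposure at 37C of HT-1080-NT cells (750/well, RPMI, 5% FBS). % activity scaled between DMSO wells and medium-only wells, then curve-fitted and categorized by curve class.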
KB-V1 MDR tox: KB-V1 MDR subline cytotoxicity; KB-V1 MDR cells viability, CellTiter-Glo, 72 h; Potency, µM (highest dose often 46.1 µM), actives largely listed as cytotoxic; actives 3.4% (n = 400,000); also: % is scaled to controls: 0 for no effect and ±100 for the full control effect; nearly all actives have a fitted effect of over 60% in size
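Cytotoxicity toward P-gp-expressing KB-V1 cells was determined as loss of CellTiter-Glo luminescence after 72 h at 37 degrees C. Compounds were tested in quantitative HTS format across a concentration range, with curves fitted to normalized data.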
KB-3-1 cytotox: KB-3-1 parental cell cytotoxicity; KB-3-1 viability, CellTiter-Glo ATP luminescence, 72 h; Potency, µM (series often up to 46.1 µM), usual class: cytotoxic; actives 1.4% (n = 400,000); AID 1347075; also: % is scaled to controls: 0 for no effect and ±100 for the full control effect; nearly all actives have a fitted effect of over 60% in size
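Screening of KB-3-1 cells (DMEM, 10% FBS, phenol-red free) ran from lowest to highest compound concentration; after 72 h at 37 °C viability was read luminescently and curves fitted.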
HT1080 IDH1KD tx: HT-1080 IDH1 knockdown cell toxicity (counter line); Potency, µM (doses to about 46.1 µM), without a hit: at the highest dose activity, negative = toxicity, most hits filed as cytotoxic; actives 2% (n = 360,000); AID 686971; HT-1080 IDH1 knockdown viability, ATP luminescence, 48 h;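 also: 0% = DMSO wells and -100% = cell-free medium wells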
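IDH1KD HT-1080 cells, 750/well, RPMI + 5% FBS; compound pinned after 2 h settling; 48 h, 37 °C; CellTiter-Glo luminescence; % activity normalised to DMSO and no-cell wells; curves fitted, classed by r2 and efficacy.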
HepG2 viability: HepG2 cytotoxicity, counter-screen for TGF-b inhibitors; HepG2 CAGA-GFP viability, ATP luminescence, 18 h; Potency, µM (highest dose often 46.1 µM), for the others: top-dose activity change, negative = cytotoxicity, actives largely listed as cytotoxic; actives 0.76% (n = 410,000); AID 588856
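HepG2 CAGA-GFP cells (1000/well, DMEM with 1% FBS) received compound, then TGF-beta at 500 pg/mL final, and were incubated 18 hours at 37 degrees C. Viability was read by CellTiter-Glo luminescence. Media-only wells were set as complete cell-killing and DMSO as no toxicity.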
Starred values were filed as active, the others as inactive; i = inactive; ? = inconclusive; . = no result shown; [ ] = dose if it differs, or a comment. Calls follow the shape of the dose curve; as a rule, active = well fitted curve in the direction sought with a large enough effect; inconclusive = small, poorly fitted or top-dose-only effect, or another doubt; inactive = no such curve, though single readings can be large; an effect the other way counts as inactive or inconclusive. Potency is read from the fitted curve at half-maximal effect.

SMILES	TGFb inhibitor	HT1080-NT tox	KB-V1 MDR tox	KB-3-1 cytotox	HT1080 IDH1KD tx	HepG2 viability
CCOc1ccccc1-c1cc(C(=O)N/N=C/c2ccc3c(c2)OCO3)c2ccccc2n1	-3%	-7%	i	?	-21%	4%
CCCCCCC(O)(c1ccc(OC)cc1)C(CN1CCOCC1)c1ccccc1 (centres undefined)	?	?	?	18µM*	?	-16%
CCCC(C(=O)NC1CCCC1)N(Cc1cccs1)C(=O)c1snc(C(N)=O)c1N (centres undefined)	-2%	-2%	2.3µM*	i	-19%	-9%
Cc1ccc(C2CC2C(=O)NNC(=S)Nc2cccc(C)c2)cc1 (centres undefined)	-16%	-23%	16µM*	i	-10%	0%
CCOc1ccccc1N(CC(=O)NC(C)(C)C)C(=O)Cn1nnc(-c2ccc(C)o2)n1	-13%	6%	2.9µM*	i	12%	13%
CC(=O)c1cccc(-c2ccnc3c2CC(C(=O)NCC2CC2)O3)c1 (centres undefined)	3%	?	i	?	?	-8%
Cc1ccc(NC(=O)CN2C=NS(=O)(=O)c3ccccc32)c(C)c1	?	.	i	i	.	-4%
Fc1ccc(Br)cc1C1C=C(c2ccc(Br)cc2)Nc2nnnn21 (centres undefined)	18%	.	i	i	.	-14%
Cc1ccc2nc(-c3ccc(Cl)c(NC(=O)c4ccc5c(c4)OCCO5)c3)oc2c1	-6%	.	i	i	.	-7%
O=C1c2[nH]nc(-c3ccccc3)c2C(c2ccccc2)N1c1cccc(C(F)(F)F)c1 (centres undefined)	?	.	16µM*	?	.	18µM*
O=[N+]([O-])c1ccc(O)c(/C=N/Nc2ccccn2)c1	?	12µM*	i	?	10µM*	-83%
CCC(C)Nc1nc(-c2c[nH]c3ccccc23)cs1 (centres undefined)	13µM*	?	i	i	?	-59%
CC(C)OCc1cc(CN2CCN(c3cccc(C(F)(F)F)c3)CC2)c(O)c2ncccc12	1.6µM*	.	.	.	.	-53%
CCCC(=O)NC(c1ccc2c(c1)OCO2)c1cc(Cl)c2cccnc2c1O (centres undefined)	?	8.2µM*	?	?	3.7µM*	-7%
COC(=O)c1cc2oc3ccccc3c2n1CC(=O)Nc1ccc(C)c(F)c1	-1%	.	i	i	.	3%
O=C1C(N2CCOCC2)=C(n2nnc3ccccc32)C(=O)c2ccccc21	?	12µM*	4.1µM*	i	16µM*	14µM*
CCOC(=O)c1cc(C)n(CC2CCC(C(=O)Nc3ccc(C(C)=O)cc3)CC2)c1C (centres undefined)	?	.	.	.	.	-14%
CC1=C(CC/C(C)=N/NC(N)=S)C(C)(C)CCC1	-17%	6.3µM*	i	?	8.9µM*	-21%
Cc1sc(NC(=O)COc2ccccc2)c(C#N)c1-c1ccccc1	10%	6%	16µM*	i	4%	5%
CC1CN(Cc2ccccc2)C(=O)N(c2ccccc2)C1=O (centres undefined)	-5%	10%	.	.	2%	-2%
CCn1c(SCc2nc3ccccc3[nH]2)nnc1-c1cccs1	-7%	-3%	8.2µM*	i	1%	-37%
COC(=O)c1ccc(NC(=O)CN(Cc2ccccc2)S(=O)(=O)c2ccc(C)cc2)cc1	-25%	.	?	i	.	-31%
O=C(Nc1cccc(Cl)c1N1CCCCC1)c1ccc2c(c1)OCCO2	5%	?	i	i	?	0%
O=C(Nc1cc(NC(=O)c2ccccc2Cl)ccc1Cl)c1ccccc1	0%	.	?	i	.	-25%
Cc1cc(SC#N)cc(C)c1NC(=O)CCl	?	18µM*	i	i	23µM*	11µM*
SMILES	TGFb inhibitor	HT1080-NT tox	KB-V1 MDR tox	KB-3-1 cytotox	HT1080 IDH1KD tx	HepG2 viability
CC(c1ccccc1)N(CCC(c1ccccc1)C1CCOC(C)(C)C1)C(=O)c1ccco1 (centres undefined)	?	7%	9.2µM*	i	-2%	-51%
O=C(CCCc1ccccc1)Nc1nncs1	?	11%	9.2µM*	i	0%	9%
O=[N+]([O-])c1cc(Cl)cc(/C=N/NC(=S)Nc2ccc(S(=O)(=O)N3CCOCC3)cc2)c1O	-18%	?	i	?	3.7µM*	-8%
CCn1cc(C(=O)N(C)c2ccc(C(C)C)cc2)c2cc(OC)c(OC)cc2c1=O	-10%	.	i	i	.	-18%
CC1CCN(CCCNC(=O)c2cc3c(Cl)nc4ccccc4c3s2)CC1	?	?	i	i	-2%	-94%
Cc1cc(C)nc(NC(=O)/C=C/c2ccc(Cl)cc2Cl)c1	3%	13%	9.2µM*	i	9%	0%
CN(C)CCCN(C(=O)c1ccc(S(=O)(=O)N2CCc3ccccc3C2)cc1)c1nc2ccc(F)cc2s1	?	?	?	?	16µM*	-89%
Cc1c(C(=O)N2CCOCC2)sc(NC(=O)c2ccc([N+](=O)[O-])cc2)c1C#N	23%	7%	?	i	15%	7%
CCCCCCCCN1C(=O)[C@H](CC(=O)N2CCN(C(=O)c3ccco3)CC2)C[C@@]2(C(=O)OC)CC(C)(C)CC=C12	.	?	?	i	?	.
O=C(Cc1cccs1)Nc1ccc(-c2nnc(-c3ccccc3)o2)cc1	1%	5%	i	i	23%	-1%
O=C(CCC(=O)N1CCc2ccccc2C1)N1CCN(S(=O)(=O)c2ccccc2)CC1	-2%	6%	13µM*	i	5%	-7%
Cc1ccc2oc(C(=O)NCc3ncc(C)[nH]3)c(C)c2c1	0%	18µM*	?	10µM*	16µM*	-16%
O=C(Nc1ccccc1)N1CCCC(c2nc(-c3ccc(F)cc3)no2)C1 (centres undefined)	-13%	-4%	?	i	-10%	-21%
COc1cc(CC(=O)NC2CCCc3ccccc32)cc(OC)c1OC (centres undefined)	4%	1%	?	i	5%	-1%
Cc1c(NCc2cc(Cl)cc(Cl)c2O)c(=O)n(-c2ccccc2)n1C	?	?	21µM*	i	?	2%
COCCn1c(C)cc(C(=O)COC(=O)c2ccc(Cl)c(S(N)(=O)=O)c2)c1C	1%	-2%	23µM*	i	-9%	6%
